Screens from PubChem.
Rows were chosen to be rich in hits. Some 1.3% of all compounds tested hit in one or more screens of this group.
AmpC detergent – inhibitors of E. coli AmpC beta-lactamase with detergent; P00811; AmpC hydrolysis of nitrocefin, absorbance 480 nm, 0.01% Triton; Potency, µM (titrated, usually from 114 µM), for inactives: at the highest dose activity change, negative = inhibition, hits mostly inhibitors; actives 0.041% (n = 370,000);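 further: 0% = no-compound wells and -100% = no-enzyme wells; nearly all actives have a fitted effect of over 25% in size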
Target sequence (P00811 whole entry, looked up): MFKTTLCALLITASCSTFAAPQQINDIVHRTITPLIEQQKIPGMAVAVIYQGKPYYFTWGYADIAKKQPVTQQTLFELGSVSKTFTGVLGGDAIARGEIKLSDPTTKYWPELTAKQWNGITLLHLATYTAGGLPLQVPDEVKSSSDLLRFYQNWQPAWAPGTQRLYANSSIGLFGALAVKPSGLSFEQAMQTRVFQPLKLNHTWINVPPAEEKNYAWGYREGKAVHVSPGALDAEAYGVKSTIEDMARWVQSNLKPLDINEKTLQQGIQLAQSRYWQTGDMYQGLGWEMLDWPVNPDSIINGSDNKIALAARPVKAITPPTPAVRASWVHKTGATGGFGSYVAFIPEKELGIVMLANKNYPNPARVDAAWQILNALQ
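20 mM phosphate pH 7.0 + 0.01% (detergent screen) or 0.0001% Triton X-100; 5.3 nM AmpC reagent; cpd preinc 15 min RT; nitrocefin (800 uM stock) to start; A480 q20 s × 4 min; Activity was normalised to no-enzyme and no-compound control wells.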
Giardia FBPA inh – inhibitors of Giardia lamblia fructose-1,6-bisphosphate aldolase. A8B2U2. purified Giardia FBPA. Potency, µM (top dose mostly 59.6 µM), for the others: top-dose activity, negative = inhibition, usual class: inhibitors. actives 0.71% (n = 290,000). AID 2451; further: nearly all actives have a fitted effect of over 55% in size
Target sequence (A8B2U2 whole entry, looked up): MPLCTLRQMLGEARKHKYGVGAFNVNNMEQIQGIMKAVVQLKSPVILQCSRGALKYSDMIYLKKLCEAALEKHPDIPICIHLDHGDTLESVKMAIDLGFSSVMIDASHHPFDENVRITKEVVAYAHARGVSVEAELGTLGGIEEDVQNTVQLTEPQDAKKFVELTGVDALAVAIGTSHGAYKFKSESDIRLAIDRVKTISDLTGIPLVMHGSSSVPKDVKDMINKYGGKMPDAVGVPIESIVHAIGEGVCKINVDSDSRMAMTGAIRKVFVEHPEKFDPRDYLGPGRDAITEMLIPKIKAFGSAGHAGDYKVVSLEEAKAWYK
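Giardia FBPA (40 nM reagent) was preincubated 10 min at RT with compound (up to 57.5 uM final), then substrate plus GAPDH/TPI/NAD/arsenate coupling system with diaphorase/resazurin was added; resorufin fluorescence (525/598 nm) was read after 20 min.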
AMA1-RON2 inh – disrupts binding of P. falciparum AMA1 to RON2 | AlphaScreen AMA1-biotinylated RON2 peptide binding | Potency, µM (series often up to 58.2 µM), inactives show at the highest dose activity change, negative = inhibition, actives largely listed as inhibitors | actives 0.2% (n = 360,000) | AID 720542;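 further: 0% = vehicle wells and -100% = peptide control; nearly all actives have a fitted effect of over 45% in size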
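AMA1 (3D7) with his tag at 25 nM final met compounds first, then biotinylated RON2 peptide at 25 nM; detection used donor plus acceptor beads, 10 µg/mL apiece, read by AlphaScreen after 30 min at room temperature.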
AmpC no deterg – AmpC beta-lactamase inhibition without detergent | P00811 | AmpC nitrocefin hydrolysis, absorbance 480 nm, 0.0001% Triton | Potency, µM (highest dose often 57.1 µM), without a hit: top-dose activity change, negative = inhibition, usual class: inhibitors | actives 0.52% (n = 330,000) | AID 485341;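 further: plate controls were no compound for no effect and no enzyme for full effect; nearly all actives have a fitted effect of over 20% in size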
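AmpC (5.3 nM in the dispensed reagent) in 20 mM phosphate pH 7.0 with 0.01% (detergent screen) or 0.0001% Triton X-100 was preincubated with compounds for 15 min at room temperature. Nitrocefin was then added from an 800 uM solution, and hydrolysis was followed at 480 nm.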
LmPK inh – LmPK (Leishmania mexicana) enzyme inhibition. purified LmPK, Kinase-Glo ATP luminescence, 1 h. Potency, µM (titrated, usually from 57.5 µM), for the others: at the highest dose activity change, negative = inhibition, usual class: inhibitors. actives 0.37% (n = 290,000). AID 1721
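Purified LmPK (0.1 nM) with 0.5 mM PEP and 0.1 mM ADP in imidazole buffer pH 7.2 with MgCl2/KCl, 1 h at room temperature. ATP formed was read by luciferase luminescence and normalized to no-enzyme and uninhibited controls.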
Starred values were filed as active, the others as inactive; u = inconclusive; x = no result shown; ! = not confirmed by another sample; [ ] = remark or other dose. The call rests on the fitted dose curve; in most records, active means well fitted curve in the direction sought with a large enough effect; inconclusive means small, poorly fitted or top-dose-only effect, or another doubt; inactive means no such curve, though single readings can be large; an effect the other way counts as inactive or inconclusive. Unless noted, on the % scale 0 is the no-effect control and ±100 the full control effect; potency means the concentration at half of the fitted maximal effect.

SMILES | AmpC detergent | Giardia FBPA inh | AMA1-RON2 inh | AmpC no deterg | LmPK inh
O=C(Nc1cc(-c2ccccc2)[nH]n1)c1ccc(Cl)cc1 | 0.1% | -1.0% | 23.3% | 7.08µM*! | 2.8%
C=CCn1c(SCC(=O)NC2CCCC2)nc2scc(-c3ccco3)c2c1=O | u | 6.3% | u | 35.5µM* | -0.3%
O=c1cc(N2CCN(c3ccc(F)cc3)CC2)[nH]c(=O)n1Cc1ccc(F)cc1 | -12.3% | 3.0% | -3.6% | 25.1µM* | 6.1%
CCOc1ccc(N(CC)C(=O)COc2cc(=O)n(CC)c3ccccc23)cc1 | -8.9% | -1.6% | -10.9% | 105.9% | 3.3%
COc1ccc(C2CC(=O)Oc3c(C(CCN4CCCCC4)c4ccc(N(C)C)cc4)c(OC)cc(OC)c32)cc1 (configuration not stated) | -1.3% | 0.6% | u | 178.0% | 3.2%
Cc1cc2nc3s/c(=C/c4ccc(-c5ccccc5C(=O)O)o4)c(=O)n3c2cc1C | -0.7% | -5.8% | -26.1% | -28.3% | -4.5%
C[C@H]1COC(=O)O1 | x | 3.5% | x | x | x
COc1ccc(NC(=O)N2c3ccc(OC)cc3C(C)=CC2(C)C)cc1 | u | 11.2µM* | -10.5% | -58.1% | 3.4%
CC(=O)Nc1nnc(CCS(=O)(=O)c2ccc(C)cc2)s1 | x | x | 1.5% | x | x
COc1cc(CN(C(=O)COc2ccc(C)c(C)c2)c2ccccn2)cc(OC)c1OC | 0.3% | x | x | x | x
Cc1ccc(N2CCOCC2)c2c1C(=O)c1ccccc1C2=O | 2.5% | -12.0% | 14.1µM* | 120.5% | -14.1%
O=C(/C=C/c1ccc(Br)cc1)c1ccc(NC2=NCCCS2)cc1 | 0.7% | -11.1% | -28.2% | 14.1µM* | -4.2%
CCC(=O)Oc1ccc(NC(=O)c2ccco2)cc1 | 0.4% | -8.7% | 6.0% | -10.1% | -14.4%
NS(=O)(=O)c1cccc(NC(=O)CSc2nc3ccc(Cl)cc3[nH]2)c1 | u | -26.9% | 6.3% | 17.8µM* | -2.3%
COc1ccc(NC(=O)C2(C)CCN2C(=O)Cc2ccc(Cl)cc2Cl)cc1OC (configuration not stated) | x | x | 0.0% | x | x
Cc1ccc2nc(NC(=S)NC(=O)c3ccc(OC(C)C)cc3)sc2c1 | -7.2% | -16.4% | 23.9% | u | 12.6µM*
Cc1ccc(-c2nc(N=Nc3ccc(O)cc3)n[nH]2)cc1 | 3.1% | -10.3% | 21.0% | -3.2% | -2.2%
O=C(Nc1ccc2c(c1)OCCO2)c1ccco1 | -12.3% | -0.9% | -11.9% | -15.4% | 25.1µM*
Cc1ccc(S(=O)(=O)Nc2ccc(O)c(Sc3ncn[nH]3)c2)cc1 | 9.7% | -29.8% | 30.5% | -30.7% | 5.3%
CCOC(=O)C1CCCN(c2c(NCCN(CC)c3ccccc3)c(=O)c2=O)C1 (configuration not stated) | 3.4% | -12.4% | -2.8% | 22.4µM* | 0.1%
Cc1cc2c(NC(=O)Nc3ccccc3)cccc2nn1 | 11.6% | 5µM* | 0.4% | -25.0% | 4.3%
COc1cc(O)c(C(CCN2CCN(c3ccccc3)CC2)c2ccc3c(c2)OCO3)c(OC)c1 (configuration not stated) | 1.8% | u | 15.8µM* | -6.7% | -1.9%
CC(C)CCN(C)C1CCN(S(=O)(=O)c2ccc(F)cc2)CC1 | -11.9% | -1.3% | -1.2% | 10µM* | -2.6%
O=C(O)c1ccc2c(c1)C(=O)N([C@H](Cc1c3ccccc3cc3ccccc13)C(=O)O)C2=O | u | 8.8% | x | -12.5% | x
CN1CCN(C2=C(NS(=O)(=O)c3ccccc3)C(=O)c3ccccc3C2=O)CC1 | 4.1% | u | -6.7% | -23.8% | 2.5%
SMILES | AmpC detergent | Giardia FBPA inh | AMA1-RON2 inh | AmpC no deterg | LmPK inh
O=C(NCc1cccnc1)Nc1cccc(C(F)(F)F)c1 | u | -2.0% | 0.0% | -15.1% | -0.1%
Cc1ccc(S(=O)c2ccc([N+](=O)[O-])c3nonc23)cc1 (configuration not stated) | x | x | 1.8% | x | x
CC(C)c1ccc(/C=N/NC(=O)c2nnn(-c3nonc3N)c2CN(C)C2CCCCC2)cc1 | 1.5% | -0.8% | 3.9% | -23.9% | -0.7%
Cc1nc(CS(=O)(=O)c2ccc(Cl)cc2)cc(Sc2ccccc2Cl)n1 | 5.0% | 0.2% | 2.9% | 3.55µM* | -0.3%
CC(=O)N(C)c1ccc(N=Cc2c(O)ccc3ccccc23)cc1 | u | -20.2% | 6.7% | -2.4% | -4.4%
COc1ccc(N(CC(=O)NCc2ccccc2)S(=O)(=O)c2c(C)nn(C)c2C)cc1 | u | 5.0% | -0.9% | 8.91µM* | -3.0%
COc1cc2c(cc1O)C[C@H]1c3c(cc(O)c(OC)c3-2)CCN1C | -14.7% | -22.1%[21.7 µM] | -27.3% | -25.4% | x
CCn1c(-c2cc(Cl)ccc2OC)n[nH]c1=S | u | -3.1% | 37.5% | -14.1% | u
CN(C)c1ccc(Nc2nc(N)c3ccccc3n2)cc1 | -11.3% | u | u | -21.8% | u
Clc1ccc(/C=C/c2nc3ccccc3[nH]2)c(Cl)c1 | -3.8% | -7.5% | -4.8% | 11.2µM* | 14.1µM*
O=C(/C=C/Nc1ccc(F)cc1)c1ccco1 | -14.4% | -9.1% | -2.8% | -6.2% | 12.6µM*
Cc1cc2[nH]c(=O)c(=O)[nH]c2cc1S(=O)(=O)N1CCN(c2cccc(C(F)(F)F)c2)CC1 | -8.6% | -4.2% | 5.3% | 3.16µM* | -1.0%
O=C(COC(=O)c1cccs1)c1ccc2ccccc2c1 | -15.4% | -3.7% | 8.8% | -23.6% | -3.3%
CCOc1ccc(Br)cc1S(=O)(=O)NCC(c1ccc(OC)cc1)N1CCOCC1 (configuration not stated) | x | x | -10.4% | x | x
COc1ccccc1OCC(=O)Nc1ccccn1 | u | -2.1% | 3.6% | -8.3% | 12.6µM*
COc1cccc(-n2ccnc2SCC(=O)Nc2c(C)cc(C)cc2C)c1 | 0.7% | x | x | x | x
Cn1c(=O)c2c(n3c4ccccc4nc13)NC(=O)CC2c1ccccc1F (configuration not stated) | 5.8% | x | x | x | x
CCOC(=O)c1ccc(NC(=O)CC2C(=O)N(c3ccc(C)cc3)C(=O)N2C2CCCC2)cc1 (configuration not stated) | -0.3% | x | x | x | x
O=C(COC(=O)c1cccs1)c1ccc2c(c1)OCCO2 | -3.6% | 1.6% | 4.5% | -23.5% | 12.6µM*
C[C@H](O)[C@@H]1C(=O)N2CCc3ccc(-c4ccccc4)cc3[C@@H]2C[C@@H]1N(C)C(=S)Nc1ccc(F)cc1 | x | x | -1.0% | x | x
CCOc1ccc(N(CC)C(=O)COc2cc(=O)n(C)c3ccccc23)cc1 | u | -12.0% | -8.0% | 25.1µM* | 3.6%
COc1cc(C2CC(=O)Oc3c(C(CCN4CCN(c5ccccc5)CC4)c4ccc(N(C)C)cc4)c(OC)cc(OC)c32)cc(OC)c1OC (configuration not stated) | 0.5% | -6.3% | 14.1µM* | 208.0% | 5.1%
CN(C)S(=O)(=O)c1ccc(C(=O)NCc2ccc3[nH]c4c(c3c2)CCCC4)cc1 | u | -3.2% | -18.5% | 28.2µM* | -1.5%
CCN(CC)c1ccc(C(=O)NNC(=O)Cn2c(=O)cnc3ccccc32)cc1 | x | x | 145.4% | x | x
Cc1cc2[nH]c(=O)c(=O)[nH]c2cc1S(=O)(=O)N1CCN(c2cccc(Cl)c2)CC1 | -13.9% | -17.9% | -1.0% | -52.9% | -3.0%
Cc1ccc(S(=O)(=O)NC(CC(=O)NC2CCCC2)c2ccco2)cc1 (configuration not stated) | -4.3% | -0.8% | 11.6% | 0.398µM* | 1.0%
COc1ccc(N2CCC(CNC(=O)Nc3cccc(OC)c3)C2)cc1 (configuration not stated) | 1.9% | u | u | 12.6µM* | -1.4%
C[C@H]1CN([C@@H](C)CO)C(=O)c2cc(C#Cc3ccccn3)cnc2O[C@@H]1CN(C)Cc1ccccc1 | x | x | 3.2% | x | x
